The OligoGym collection

What follows are sequences tested against KCNK12 (assay: pooled miR-30 sensor sort-seq; sequence = guide strand). Conditions: shRNA.
Note: reference of the scale not given here.

Sequence	sensor-assay potency score (higher = more potent)
TTGAAGAACAGGATGGTCCCAG	0.312
TTGATGAGGATGGAGATGACGT	-0.352
TTCTGCAGCAGCGCCAGCGACA	-1.81
TTGTTCATGATGCCCAGCGCGC	-1.54
TCGAGCGCCGAGAAGACTGTGG	-0.801
AGTAAATGCAGCACACGCCGAG	-1.04
TACATGGCCGAGGCGCAGCAGG	-1.41
TCGTTGAGGTGCGAACGGCGGC	-1.1
TTGAGCACCTGCTTGATGAGGA	0.236
AAGAGGTTGAAGAACAGGATGG	-0.732
TTGACGCACACGCTGCGCGGGT	-0.763
TTGAGGTGCGAACGGCGGCAGC	-1.57

These sequences were tested against KCNK6 in the same assay as above. Conditions: shRNA.

Sequence	sensor-assay potency score (higher = more potent)
TCATCCGCATTGAAACTGGCAG	-0.75
TAAAGCAGAAGTAGAAGGCATC	-0.372
TAGACTGTGACCAGCACCTTGT	-0.385
TTGTGTACCCATAGCCCACGGT	-0.627
AAGGCATCCAAGAAGCTCCAGG	-0.209
TAGAAGGCATCCAAGAAGCTCC	-0.185
TAGTCGGTGTGGGAGCTGGCAG	-1.57
TCCTCATCCGCATTGAAACTGG	-1.46
TTAGCAAGCACGACCCGCCCCA	-0.345
TCGGAGCCTGGCTTCGTGCGGC	-0.634
